NPR1 antag: Natriuretic polypeptide receptor (hNpr1) antagonism - Primary qHTS. Atrial natriuretic peptide receptor 1 (Homo sapiens), P16066. HEK293 hNpr1 GloSensor cGMP, ANP-stimulated luminescence. Potency, µM (doses to about 46.3 µM), without a hit: at the top dose activity change, negative = inhibition, hits mostly inhibitors. 76,000 tested, 1.6% active. AID 1347048, 2019; calls by dose curve; note: nearly all actives have a fitted effect of over 60% in size
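Compound pre-incubated 30 min at room temperature on GloSensor-loaded HEK293 cells stably carrying hNpr1 and the pGS-40F cGMP biosensor. Stimulation uses hNppA at 0.1 nM final; luminescence is taken at baseline and 20 min post-agonist.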
3T3 cytotox: Cytotoxic Profiling in NIH 3T3 Cell Line of Diverse Libraries Using Quantitative High-Throughput Screening; NIH 3T3 viability, CellTiter-Glo ATP luminescence, 48-72 h; Potency, µM (series often up to 96.7 µM), for the others: at the top dose activity change, negative = cytotoxicity, actives largely listed as inhibitors; 94,000 tested, 4.3% active; AID 1345082, 2018; note: nearly all actives have a fitted effect of over 55% in size
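NIH 3T3 cells at 400 cells/well received 23 nL of compound by pintool and were incubated 48 or 72 h at 37 °C. Viability was read as ATP-coupled CellTiter-Glo luminescence.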
GPT2 inhibitor: Primary qHTS assay for inhibitors of Glutamate pyruvate transaminase 2 (GPT2); Alanine aminotransferase 2 (Homo sapiens), Q8TD30; Recombinant GPT2, coupled pyruvate oxidase/HRP Amplex Red fluorescence; Potency, µM (top dose mostly 57.7 µM), for inactives: at the top dose activity change, negative = inhibition, actives largely listed as inhibitors; 100,000 tested, 0.25% active; AID 1671188, 2021; note: nearly all actives have a fitted effect of over 60% in size
Target sequence (Q8TD30 whole entry, looked up): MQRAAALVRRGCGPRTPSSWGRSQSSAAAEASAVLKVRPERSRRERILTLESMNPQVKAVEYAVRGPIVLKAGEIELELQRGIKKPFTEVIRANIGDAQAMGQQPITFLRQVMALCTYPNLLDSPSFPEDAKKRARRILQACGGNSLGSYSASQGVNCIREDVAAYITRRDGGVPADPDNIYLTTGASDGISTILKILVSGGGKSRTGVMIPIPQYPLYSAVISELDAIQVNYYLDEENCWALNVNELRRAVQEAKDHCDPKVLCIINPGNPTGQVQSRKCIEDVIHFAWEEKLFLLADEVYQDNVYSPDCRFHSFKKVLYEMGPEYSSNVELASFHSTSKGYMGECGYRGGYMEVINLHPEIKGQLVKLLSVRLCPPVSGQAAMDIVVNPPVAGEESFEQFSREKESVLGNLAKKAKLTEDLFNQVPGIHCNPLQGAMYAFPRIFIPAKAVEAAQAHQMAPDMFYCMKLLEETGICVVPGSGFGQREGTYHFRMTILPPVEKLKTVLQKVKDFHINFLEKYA
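Fluorescence read-out: pyruvate from GPT2 turnover coupled to pyruvate oxidase, HRP and Amplex Red (0.2mM ThPP, 0.2U/mL PO and HRP, 50uM Amplex final). Substrates 250uM a-KG, 2mM L-alanine; enzyme 10ng/uL; 30 min RT.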
HEK cytotox: Cytotoxic Profiling in HEK 293 Cell Line of Diverse Libraries Using Quantitative High-Throughput Screening | HEK 293 viability, ATP luminescence (CellTiter-Glo), 48-72 h | Potency, µM (top dose mostly 115 µM), inactives show at the top dose activity change, negative = cytotoxicity, most hits filed as inhibitors | 94,000 tested, 6.6% active | AID 1345083, 2018; note: nearly all actives have a fitted effect of over 60% in size
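CellTiter-Glo luminescence (cellular ATP) was read after 48 or 72 hr of compound exposure at 37 degree Celsius. Cells were HEK 293 plated at 250 cells/well.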
Luciferase inh: Firefly luciferase inhibition profiling of diverse chemical library using quantitative high-throughput screening. Luciferin 4-monooxygenase (Photinus pyralis), P08659. purified P. pyralis luciferase, luminescence, biochemical. Potency, µM (top dose mostly 115 µM), actives largely listed as inhibitors. 76,000 tested, 2.5% active; note: nearly all actives have a fitted effect of over 65% in size
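FLuc 10nM, D-luciferin 10uM, ATP 10uM, Mg acetate 10mM, Tris acetate pH 7.5, Tween/BSA; cpd qHTS; enzyme added last; CCD luminescence.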
* hit, by the source's call; i = inactive; ? = inconclusive; nt = no result shown; ! = not confirmed by another sample; [ ] = dose if it differs, or a comment. Compounds with a hit are over-represented: about 10% of the library has one in this group of screens. Unless noted, calls come from the whole dose curve; as a rule, active = well fitted curve in the direction sought with a large enough effect; inconclusive = small, poorly fitted or top-dose-only effect, or another doubt; inactive = no such curve, though single readings can be large; an effect the other way counts as inactive or inconclusive. % is set by controls: 0 for no effect and ±100 for the full control effect; potency is the fitted concentration of half-maximal effect.

SMILES	NPR1 antag	3T3 cytotox	GPT2 inhibitor	HEK cytotox	Luciferase inh
CNC(=O)C1CCCN1Cc1cccc(-c2ccc(C)c(Cl)c2)c1 (configuration not stated)	nt	35µM*	nt	25µM*	nt
Cn1cc(CN2CC[C@H](c3nc4ccccc4[nH]3)C2)c2ccccc21	-15%[70.6 µM]	?	-15%[88.5 µM]	50µM*	i
Cc1nc(-c2ccc(F)cc2)n(CC(=O)Nc2cc(C(F)(F)F)ccc2Cl)c(=O)c1CCO	5%	?	-25%	32µM*	i
CNC(=O)c1cc(C)nc2onc(C3CCCN(C(=O)N(C)C)C3)c12 (configuration not stated)	nt	i	nt	-6%	nt
CCC(=O)N1Cc2ccccc2CC2(CCCCN2CC2CCOCC2)C1 (configuration not stated)	nt	i	i	-3%	nt
COCCNC(=O)[C@H]1C[C@H](Oc2ccccc2)CN1Cc1cccc(C)c1	0%	-24%	2%	13µM*	i
Cc1nn2c(c1-c1ccccc1[S+](C)(=O)[O-])N(Cc1ccccc1)CCC2	-2%[70.6 µM]	10µM*	0%[88.5 µM]	?	i
O=c1c2nc(-c3ccc(Cl)cc3)ccc2ncn1Cc1ccccn1	0%[70.6 µM]	?	-4%[88.5 µM]	?	i
CN(C)c1ccc(CNC2(Cc3cc(-c4ccccc4)on3)COC2)cc1	-7%[70.6 µM]	-26%[174 µM]	i	89µM*	i
O=C(c1nc2cccnc2n(CCc2ccccc2)c1=O)N1CCC(c2ccccc2)CC1	nt	?	4%	?	nt
NC1CC(c2nnc(COc3ccc4c(c3)CCNCC4)n2C2CC2)C1 (configuration not stated)	1%	?	-6%	18µM*!	i
COc1cccc(C(=O)NC2CCN(c3nccc(Nc4ccccc4OC)n3)CC2)c1	nt	?	2%	40µM*	nt
Cc1cc(C)cc(-c2ccc(CN3CCCC(NC(=O)c4ccncc4)C3)cc2)c1 (configuration not stated)	nt	25µM*	-17%	28µM*	nt
CN(C)CCNC(=O)c1nc2nc(-c3ccccc3)c(-c3ccncc3)cc2n1C	2%[70.6 µM]	100µM*	1%[88.5 µM]	?	i
CC(=O)Nc1cccc(-c2cnc3n[nH]c(-c4ccc5c(c4)OCO5)c3n2)c1	-26%[70.6 µM]	25µM*	?	22µM*	?
Cn1c(=O)c2nc(/C=C/c3cccc(Cl)c3)n(C)c2n(C)c1=O	nt	nt	2%[88.5 µM]	nt	nt
COc1cccc(CN2CCCCCCNC(=O)[C@@H]3C[C@@H](C(=O)NCCc4cnc[nH]4)C[C@@H]32)c1	4%	i	i	-1%	i
O=C(NCC1Cn2cccc2CN1Cc1ccccc1)c1n[nH]c2ccccc12 (configuration not stated)	-27%	?	3%	?	14µM*
Cc1ccc(-c2ccccc2CN2CCN(C(=O)C3CC3)CC2)cc1Cl	nt	?	-16%	?	nt
COc1ccc(CC(=O)N[C@@H]2CN(Cc3ccccc3)C[C@H]2CO)cc1	-15%	-16%	-21%	?	i
COC(=O)[C@@H]1C[C@H](NC(=O)CCCc2cccs2)CN1C	1%	1%	2%	-16%	i
CCn1ccnc1CN(CC1CCN(CCc2ccccc2C)CC1)C1CCCC1	0%	?	-20%	?	i
C[C@@H]1O[C@@H](O[C@H]2[C@H](OC(=O)[C@]34CCC(C)(C)C[C@H]3C3=CCC5[C@@]6(C)CC[C@H](O[C@@H]7O[C@H](CO[C@@H]8OC[C@H](O)[C@H](O)[C@H]8O)[C@@H](O)[C@H](O)[C@H]7O)C(C)(C)C6CC[C@@]5(C)[C@]3(C)C[C@H]4O)OC[C@@H](O)[C@@H]2O)[C@H](O)[C@H](O)[C@H]1O[C@@H]1OC[C@H](O)[C@H](O[C@@H]2OC[C@@H](O)[C@H](O)[C@H]2O)[C@H]1O (some centres not stated)	nt	nt	4%[11.5 µM]	nt	nt
C[C@H](NCc1ccc(OCc2cccc(F)c2)cc1)C(N)=O	nt	nt	i	nt	nt
Cc1nc(CC2CCN(C(=O)Nc3ccc4c(c3)OCCO4)CC2)n[nH]1	-29%	i	i	-7%	45µM*
SMILES	NPR1 antag	3T3 cytotox	GPT2 inhibitor	HEK cytotox	Luciferase inh
COc1ccc(Cn2c3c(c(=O)n2Cc2ccccc2)CCN(C(=O)c2nc4ccccc4[nH]2)C3)cc1	-20%	20µM*	1%	?	i
COc1ccc(C(=O)N2CCC3(CC2)N=C(c2ccccc2)NO3)cc1	-2%	-17%	4%	-9%	i
Cc1nn(-c2ccccc2)c2c1C(C)N(C1CCN(C(=O)c3cccc(C(F)(F)F)c3)C1)C2=O (configuration not stated)	nt	?	nt	35µM*	nt
N#Cc1cccnc1-c1ccc(C(=O)N2CCC(NC(=O)NC3CCCC3)CC2)cc1	nt	-36%	i	-18%	nt
O=C(NCCC1CCCCC1)C1CCCN(Cc2cccc(-c3ccsc3)c2)C1 (configuration not stated)	nt	?	nt	45µM*	nt
COc1ccc(OC)c(CN2CCCn3nc(C)c(-c4cnccc4C)c32)c1	-16%[70.6 µM]	89µM*	i	?	i
COc1cccc(-c2c(C(=O)N3CCN(C(C)=O)CC3)nc3sccn23)c1	nt	-11%	2%	-2%	nt
COc1ccc([C@H]2C[C@@H](O)[C@@H](O)[C@@H]2NCc2cn(C)c3ccccc23)cc1	-24%[70.6 µM]	89µM*	-6%[88.5 µM]	?	i
COC1CCN(CC2CCCCCN2C(=O)Nc2ccc3c(c2)OCCO3)CC1 (configuration not stated)	0%	-3%	-6%	2%	18µM*
CCc1nc2c(c(-c3ccc(OC)cc3)n1)CCN(C(=O)c1ccc(C)cc1)CC2	nt	-25%	i	-28%	nt
CCNC(=O)N1CCCC1c1noc(CCC(=O)N2CCN(c3ccccn3)CC2)n1 (configuration not stated)	nt	-7%	0%	-8%	nt
Cn1nc(C(=O)NCC23CCC=C2N(CC2CC2)C(=O)CC3)c2ccccc21 (configuration not stated)	-1%	-12%	2%	-8%	i
CC(C)CC(=O)N1CCOCC12CCN(Cc1ccc(C(C)C)cc1)CC2	2%[70.6 µM]	71µM*	1%[88.5 µM]	100µM*	i
COc1cc(CN2CCc3c(c(CN(C(C)=O)c4ccccc4)nn3C)C2)ccc1O	nt	-13%	i	0%	nt
Cc1ccc(N2Cc3c(NCCCc4ccccc4)ncnc3N(C)CC2=O)cc1	6%	?	-26%	?	i
Cc1cc(Cn2cc3c4c(cccc42)[C@H](CC(C)C)N[C@H](C(=O)NCCN(C)C)C3)no1	6%	22µM*	-1%	35µM*	i
COc1ccc(NC(=O)[C@@H]2C[C@H](c3ccc(F)cc3)N(Cc3csc(C)n3)C2)cc1OC	-3%	?	4%	?	i
COc1ccccc1-c1ccc(CN2CCCCC2C(=O)NCc2cccc(C(F)(F)F)c2)cc1 (configuration not stated)	nt	?	nt	28µM*	nt

Screening results (PubChem BioAssay)
